Several values for one entry are separate records, joined by “and”; a condition that tells them apart may be missing. Identical values can stand only once. Where a structure was tested more than once in an assay, its records may differ in their call. Activity calls are given as the source filed them. How the source made its calls: active means hit-call score of the fitted dose curve at least 0.9, where 1 is the maximum; inactive means score below 0.9.
Legend:
[1] = APR_HepG2_P-H2AX_72hr: Apredica 72-hour HepG2 Assay for H2AX Phosphorylation (AID 2282916); settings: imaging, actives raise or lower the signal;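 further: phospho-histone H2A.x immunostain intensity per cell marking DNA damage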
In short: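 HepG2; cpd 0.39–200 uM ×10 conc, duplicates; 0.5% DMSO; 72 hr. Fix 3.7% formaldehyde 30 min RT, 0.5% Triton X-100 10 min. Anti-phospho-H2A.x 1:200 + Hoechst 2 ug/mL, 60 min RT; ArrayScan imaging.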

[2] = APR_HepG2_MitoMembPot_72hr: Apredica 72-hour HepG2 Assay for Mitochondrial Membrane Potential (AID 2282917); settings: imaging, actives raise or lower the signal
In short: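 HepG2 cells exposed 72 h to compounds at 0.39–200 uM (0.5% v/v DMSO, duplicates); MitoTracker Red CMXRos 250 nM loaded 30 min before 3.7% formaldehyde fixation, imaged by HCS fluorescence. Bidirectional fit versus DMSO.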

[3] = APR_HepG2_MitoticArrest_72hr: Apredica 72-hour HepG2 Assay for Mitotic Arrest (AID 2282918); settings: high-content imaging, actives raise or lower the signal
In short: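 High-content imaging of fixed human HepG2 cells after 72 h compound exposure (0.39–200 uM, duplicates, 0.5% DMSO); mitotic arrest scored from phospho-histone H3 and nuclear Hoechst staining relative to DMSO.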

[4] = APR_HepG2_MicrotubuleCSK_72hr: Apredica 72-hour HepG2 Assay for Microtubule CSK Stabilty (AID 2282919); settings: HepG2 microtubule cytoskeleton, high-content imaging, actives raise or lower the signal
In short: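 HepG2 human liver cells were dosed for 72 h at ten concentrations from 0.39 to 200 uM in duplicate (0.5% v/v DMSO final). Fixed, permeabilized cells were immunostained for alpha-tubulin (Cy5) with a Hoechst counterstain and imaged at 20x.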

[5] = APR_HepG2_P-H2AX_24hr: Apredica 24-hour HepG2 Assay for H2AX Phosphorylation (AID 2282920); settings: high-content imaging, actives raise or lower the signal
In short: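 High-content imaging of phospho-histone H2A.x immunofluorescence, nuclei counterstained with Hoechst 33342, in fixed HepG2 cells. Compounds ran 0.39–200 uM in duplicate for 24 h, final DMSO 0.5%. Signal change fitted both directions against DMSO.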

[6] = APR_HepG2_StressKinase_72hr: Apredica 72-hour HepG2 Assay for Stress Kinase (AID 2282921); settings: HepG2 stress kinase (phospho-c-Jun) imaging, actives raise or lower the signal
In short: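 Dose 0.39–200 uM (10 pts, duplicate), 0.5% DMSO; 72 h; fix 3.7% formaldehyde 30 min RT; Triton permeabilize; anti-phospho-c-Jun/Cy3 + Hoechst 60 min RT; image 20x; fit gain/loss vs DMSO.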

[7] = APR_HepG2_StressKinase_24hr: Apredica 24-hour HepG2 Assay for Stress Kinase (AID 2282922); settings: HepG2 stress kinase (phospho-c-Jun) imaging, actives raise or lower the signal
In short: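 HepG2 cells exposed 24 hr to compound at 0.39–200 uM (10 concentrations, duplicate), 0.5% v/v DMSO final. Fixed in 3.7% formaldehyde, permeabilized with Triton X-100, immunolabeled for phospho-c-Jun with Hoechst 33342; HCS fluorescence imaging, bidirectional fit versus DMSO.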

[8] = APR_HepG2_p53Act_72hr: Apredica 72-hour HepG2 Assay for p53 Activation (AID 2282923); settings: high-content imaging, actives raise or lower the signal;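 further: average cellular p53 protein immunofluorescence intensity in HepG2 cells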
In short: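 10-pt conc. 0.39–200 uM, duplicate, 0.5% DMSO; 72 hr exposure; 3.7% formaldehyde fix, 0.5% Triton perm; sheep anti-p53/Cy5 + Hoechst; ArrayScan 20x, 6 images/well; gain/loss fit vs DMSO.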

[9] = APR_HepG2_MitoMass_72hr: Apredica 72-hour HepG2 Assay for Mitochondrial Mass (AID 2282924); settings: high-content imaging, actives raise or lower the signal;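 further: MitoTracker Red CMXRos stain intensity per cell imaged as mitochondrial mass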
In short: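 HepG2 cells were exposed for 72 hr to compounds at 0.39–200 uM (ten concentrations, duplicate, 0.5% v/v DMSO final). Live cells were stained with 250 nM MitoTracker Red CMXRos for 30 min, then fixed in 3.7% formaldehyde and imaged by HCS fluorescence.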

[10] = APR_HepG2_NuclearSize_72hr: Apredica 72-hour HepG2 Assay for Nuclear Size (AID 2282925); settings: high-content imaging, actives raise or lower the signal
In short: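 HepG2 cells were exposed to compounds at ten concentrations from 0.39 to 200 uM (duplicate, 0.5% DMSO final) for 72 hr. After fixation in 3.7% formaldehyde, nuclei were stained with Hoechst 33342 (2 ug/mL) and imaged at 20x.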

[11] = ATG_CRE_CIS: Attagene CIS-FACTORIAL HepG2 Assay for human cAMP Responsive Element (CRE) binding protein 3 (AID 2282926); settings: HepG2 CRE cis-reporter, Attagene multiplexed mRNA; actives raise or lower the signal
In short: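 Multiplexed transcription-unit reporters transfected into HepG2; 24 h dosing; RT-PCR/capillary electrophoresis fluorescence read-out; bidirectional fit vs DMSO.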

[12] = target: CCAAT/enhancer-binding protein beta (Homo sapiens) (UniProt P17676); experiment: ATG_C_EBP_CIS: Attagene CIS-FACTORIAL HepG2 Assay for human CCAAT/Enhancer Binding Protein (C/EBP) beta (AID 2282927); settings: HepG2 Attagene cis-factorial transcription factor reporter; actives raise or lower the signal
Chain of CCAAT/enhancer-binding protein beta (Homo sapiens) (P17676 whole entry, looked up, the tested form may be a part): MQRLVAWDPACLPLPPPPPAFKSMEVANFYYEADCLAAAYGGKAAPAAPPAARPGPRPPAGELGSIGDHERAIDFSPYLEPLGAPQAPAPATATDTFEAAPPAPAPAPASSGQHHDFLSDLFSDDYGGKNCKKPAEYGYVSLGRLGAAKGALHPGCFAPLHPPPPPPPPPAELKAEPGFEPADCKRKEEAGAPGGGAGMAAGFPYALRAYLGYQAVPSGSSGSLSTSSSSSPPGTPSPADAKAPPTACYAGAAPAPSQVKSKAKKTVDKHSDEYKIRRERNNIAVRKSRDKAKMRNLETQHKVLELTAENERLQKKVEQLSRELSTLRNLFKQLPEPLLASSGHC
In short: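 Chemical-treated HepG2 cells (24 h) bearing cis-regulated reporter constructs were processed for total RNA, then reverse transcription, PCR amplification, fluorescent primer extension and fragment analysis; gain- and loss-of-signal were fitted against DMSO.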

[13] = ATG_CMV_CIS: Attagene CIS-FACTORIAL HepG2 Assay for human CMV (Internal Marker) (AID 2282928); settings: HepG2 CMV promoter reporter, transcription factor profiling; actives raise or lower the signal;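 further: endpoint acts as a background internal control marker rather than a target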
In short: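 Endogenous transcription factor activity read in HepG2 via transfected cis-promoter reporter units. After 24 h dosing, reporter mRNA measured by RT-PCR/capillary electrophoresis; gain or loss of signal fit relative to DMSO.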

[14] = ATG_DR4_LXR_CIS: Attagene CIS-FACTORIAL HepG2 Assay for human Liver X Receptor (LXR), DR4 submotif (AID 2282929); settings: HepG2 Attagene DR4 cis-reporter, mRNA transcription; actives raise or lower the signal
In short: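 Transiently transfected HepG2 liver cells; cis-regulated reporters; 24 h dosing. RT-PCR plus CE read-out of reporter mRNA. DMSO baseline, bidirectional curve fitting.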

[15] = target: Aryl hydrocarbon receptor (Homo sapiens) (UniProt P35869); experiment: ATG_Ahr_CIS: Attagene CIS-FACTORIAL HepG2 Assay for human Aryl Hydrocarbon Receptor (Ahr) (AID 2282930); settings: HepG2 AhR cis-factorial reporter transcription; actives raise or lower the signal
Chain of Aryl hydrocarbon receptor (Homo sapiens) (P35869 whole entry, looked up): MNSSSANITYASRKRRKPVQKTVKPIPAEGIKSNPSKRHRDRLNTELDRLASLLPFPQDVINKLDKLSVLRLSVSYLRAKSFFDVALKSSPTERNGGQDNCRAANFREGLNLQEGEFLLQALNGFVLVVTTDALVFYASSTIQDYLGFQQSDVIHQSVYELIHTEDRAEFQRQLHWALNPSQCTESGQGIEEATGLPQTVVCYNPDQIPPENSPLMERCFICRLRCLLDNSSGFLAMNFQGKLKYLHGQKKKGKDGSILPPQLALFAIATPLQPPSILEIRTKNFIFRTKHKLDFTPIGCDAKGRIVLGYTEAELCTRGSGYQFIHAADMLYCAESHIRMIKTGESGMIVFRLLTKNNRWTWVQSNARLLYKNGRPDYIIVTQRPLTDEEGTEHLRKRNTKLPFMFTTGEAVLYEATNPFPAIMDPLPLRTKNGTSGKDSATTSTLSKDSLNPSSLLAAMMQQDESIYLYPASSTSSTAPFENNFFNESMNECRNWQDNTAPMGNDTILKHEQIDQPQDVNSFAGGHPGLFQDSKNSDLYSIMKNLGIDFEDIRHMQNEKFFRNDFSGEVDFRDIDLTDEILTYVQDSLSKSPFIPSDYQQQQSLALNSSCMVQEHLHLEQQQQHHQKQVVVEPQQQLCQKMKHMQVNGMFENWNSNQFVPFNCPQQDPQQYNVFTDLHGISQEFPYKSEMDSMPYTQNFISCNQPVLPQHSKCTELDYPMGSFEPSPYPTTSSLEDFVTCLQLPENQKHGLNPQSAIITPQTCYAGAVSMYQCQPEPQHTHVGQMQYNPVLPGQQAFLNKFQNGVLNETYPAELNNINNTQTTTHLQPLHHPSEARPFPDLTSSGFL
In short: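 Following 24 h of chemical dosing, transfected HepG2 liver cells with cis-driven reporter units were lysed for RNA; reporter mRNA was quantified via RT-PCR and capillary electrophoresis, and responses fitted bidirectionally from DMSO.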

[16] = ATG_AP_2_CIS: Attagene CIS-FACTORIAL HepG2 Assay for human Activator Protein 2 (AP-2) (AID 2282932); settings: HepG2 AP-2 cis-reporter, Attagene transcription factor profiling; actives raise or lower the signal
In short: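 Bidirectional curve fitting against DMSO was applied to reporter mRNA signals from HepG2 cells 24 h after dosing. Cis-promoter reporter units, transiently transfected, were read by RT-PCR plus capillary electrophoresis.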

[17] = ATG_BRE_CIS: Attagene CIS-FACTORIAL HepG2 Assay for human Bone Morphogenetic Protein (BMP) Response Element (BRE) (AID 2282933); settings: HepG2 BMP response element reporter, Attagene transcription factor profiling; actives raise or lower the signal
In short: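 After a 24 h chemical treatment, transiently transfected HepG2 cells were lysed for RNA; reporter transcripts were quantified by fluorescent RT-PCR and capillary electrophoresis, normalised to DMSO.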

[18] = target: Retinoic acid receptor alpha (Homo sapiens) (UniProt P10276); experiment: ATG_DR5_RAR_CIS: Attagene CIS-FACTORIAL HepG2 Assay for human Retinoic Acid Receptor Alpha (RARE), DR5 submotif (AID 2282934); settings: HepG2 Attagene cis-factorial RARE DR5 reporter, mRNA; actives raise or lower the signal;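 on AC50: reporter responds to endogenous RAR alpha beta and gamma in HepG2 not RARA alone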
Chain of Retinoic acid receptor alpha (Homo sapiens) (P10276 whole entry, looked up): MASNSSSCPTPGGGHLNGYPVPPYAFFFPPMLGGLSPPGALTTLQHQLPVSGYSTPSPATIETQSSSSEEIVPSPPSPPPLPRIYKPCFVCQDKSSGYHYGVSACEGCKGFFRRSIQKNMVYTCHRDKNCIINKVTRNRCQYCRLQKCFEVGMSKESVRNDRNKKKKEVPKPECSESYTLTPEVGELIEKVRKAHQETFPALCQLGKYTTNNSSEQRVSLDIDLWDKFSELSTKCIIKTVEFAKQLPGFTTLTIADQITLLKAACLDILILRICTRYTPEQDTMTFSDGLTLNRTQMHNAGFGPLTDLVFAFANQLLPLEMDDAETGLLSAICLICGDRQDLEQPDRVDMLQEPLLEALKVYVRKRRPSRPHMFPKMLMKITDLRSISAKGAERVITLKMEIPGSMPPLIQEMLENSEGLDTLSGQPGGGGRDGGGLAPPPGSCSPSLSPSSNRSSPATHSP
In short: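 Transfected HepG2 reporter cells are exposed to chemicals for 24 h. Then RNA is extracted and the DR5 element reporter transcript is measured by RT-PCR and capillary electrophoresis, with bidirectional curve fitting relative to DMSO.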

[19] = target: Transcription factor E2F1 (Homo sapiens) (UniProt Q01094); experiment: ATG_E2F_CIS: Attagene CIS-FACTORIAL HepG2 Assay for human E2F Transcription Factor 1 (AID 2282935); settings: HepG2 Attagene cis-reporter, E2F reporter RNA transcripts; actives raise or lower the signal
Chain of Transcription factor E2F1 (Homo sapiens) (Q01094 whole entry, looked up): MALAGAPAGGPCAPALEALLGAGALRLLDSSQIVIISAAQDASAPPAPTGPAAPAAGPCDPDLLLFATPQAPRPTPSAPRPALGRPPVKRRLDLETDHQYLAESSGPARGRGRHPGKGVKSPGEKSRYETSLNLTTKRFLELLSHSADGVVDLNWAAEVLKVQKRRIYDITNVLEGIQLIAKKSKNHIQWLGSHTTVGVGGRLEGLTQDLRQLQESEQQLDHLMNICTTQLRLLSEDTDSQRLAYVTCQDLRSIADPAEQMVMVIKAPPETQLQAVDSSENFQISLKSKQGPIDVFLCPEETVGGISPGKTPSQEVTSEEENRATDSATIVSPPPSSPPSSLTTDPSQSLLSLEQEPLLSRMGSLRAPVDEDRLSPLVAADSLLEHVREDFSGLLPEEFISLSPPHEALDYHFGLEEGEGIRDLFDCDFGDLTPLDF
In short: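 Multiplexed cis-reporter assay: HepG2, transient transfection, 24 h dosing, mRNA quantitation by labeled RT-PCR and CE.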

[20] = ATG_AP_1_CIS: Attagene CIS-FACTORIAL HepG2 Assay for human Activator Protein 1 (AP-1) (AID 2282931); settings: HepG2 Attagene cis-factorial AP-1 reporter mRNA; actives raise or lower the signal
In short: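 We transfected HepG2 cells transiently with a set of cis-regulated reporter transcription units, dosed them for 24 h, and quantified reporter mRNA via RT-PCR and capillary electrophoresis, scoring gain or loss of signal relative to DMSO.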

Measured: AC50

O=C(NC(=O)c1c(F)cccc1F)Nc1cc(Cl)c(OC(F)(F)C(F)F)c(Cl)c1
active: [3] 16.9 µM | [8] 6.27 µM
not listed: [20]
inactive: all other assays above

CN(C)CCO
not listed: [20]
inactive: all other assays above

CCSC(=O)N(CC)C1CCCCC1
not listed: [8] | [18] | [20]
inactive: all other assays above

C=CC(N)=O
active: [14] 47.6 µM
not listed: [20]
inactive: all other assays above

CCC(C)c1cc([N+](=O)[O-])cc([N+](=O)[O-])c1O (stereo not drawn)
active: [1] 69.7 µM | [2] 111 µM | [5] 67.4 µM | [9] 72.3 µM | [11] 14 µM | [12] 12.5 µM | [13] 19.6 µM | [20] 10.6 µM | [17] 11.8 µM | [18] 13.2 µM
inactive: [3] | [4] | [6] | [7] | [8] | [10] | [14] | [15] | [16] | [19]

Cc1ccc(O)c(C)c1
not listed: [20]
inactive: all other assays above

O=NN(c1ccccc1)c1ccccc1
active: [2] 0.0668 µM
not listed: [20]
inactive: all other assays above

Oc1ccc(Cl)cc1Cl
not listed: [20]
inactive: all other assays above

CO/C=C(/C(=O)OC)c1ccccc1COc1cccc(C(F)(F)F)n1
active: [1] 20.5 µM | [3] 29.1 µM | [8] 26.9 µM | [9] 0.638 µM | [14] 7.46 µM | [17] 20.2 µM
not listed: [20]
inactive: all other assays above

C1CC2OC2CC1C1CO1 (stereo not drawn)
active: [15] 81.5 µM
not listed: [20]
inactive: all other assays above

Nn1cnnc1
not listed: [20]
inactive: all other assays above

COS(=O)(=O)OC
inactive: all assays above

CCOC(=O)C(O)(c1ccc(Cl)cc1)c1ccc(Cl)cc1
active: [1] 48.1 µM | [3] 48.5 µM | [5] 77.5 µM | [8] 49.4 µM | [10] 105 µM | [14] 8.72 µM | [15] 8.63 µM
not listed: [20]
inactive: all other assays above

CCC(C)(c1ccc(O)cc1)c1ccc(O)cc1
active: [5] 104 µM | [6] 34.3 µM | [11] 53.2 µM | [13] 56.5 µM and 56.1 µM and 23.2 µM | [14] 47.5 µM [middle of 4 runs] | [15] 58.9 µM | [20] 59.3 µM and 33.4 µM and 15.6 µM
inactive: [1] | [7] | [8] | [10] | [11] | [12] | [13] | [15] | [20] | [16] | [17] | [19]

O=C(O)C(F)(F)C(F)(F)C(F)(F)C(F)(F)C(F)(F)F
not listed: [20]
inactive: all other assays above

Cc1ccccc1CO[C@@H]1C[C@@]2(C(C)C)CC[C@]1(C)O2
not listed: [8] | [20]
inactive: all other assays above
